Compound activity (PubChem)
Shown are actives, neighbours in structure and some others; about 9.5% of the full set was active somewhere.
Pf growth 96h – inhibits malaria parasite growth, 96 h | Potency, µM (top dose mostly 28.7 µM), for the others: at the top dose activity change, negative = inhibition, hits mostly inhibitors | P. falciparum luciferase reporter growth, 96 h | 6.9% of 320,000 active; note: % is set by controls: 0 for no effect and ±100 for the full control effect
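Two-generation exposure (96 h) targets delayed-death phenotype. Reporter parasites carrying integrated firefly luciferase, in red cells at 2% hematocrit and 0.05% parasitemia final, kept at 37 C, 5% CO2; luminescence loss indicates inhibition.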
SARS PLP yeast – blocks SARS-CoV papain-like protease in a yeast assay; S. cerevisiae expressing SARS-CoV PLpro, growth rescue; Potency, µM (series often up to 32.9 µM), without a hit: at the top dose activity, positive = growth rescue, hits mostly activators; 0.19% of 330,000 active; calls by dose curve; note: 0% is about no effect; nearly all actives have a fitted effect of over 55% in size
RE007 growth inh – less growth of the S. pombe RE007 Vpr strain; S. pombe RE007 Vpr strain, BacTiter-Glo ATP luminescence, 24 h; Potency, µM (doses to about 92.2 µM), without a hit: top-dose activity change, negative = less growth, most hits filed as inhibitors; 0.21% of 360,000 active; AID 651644; active = well fitted falling curve with a large enough effect; inconclusive = small, poorly fitted or top-dose-only effect; inactive = no such curve, though single readings can be large or run the other way; note: % is set by controls: 0 for no effect and ±100 for the full control effect; nearly all actives have a fitted effect of over 50% in size
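Fission yeast strain RE007, carrying one chromosomally integrated HIV-1 vpr copy, was seeded at OD 0.01 in PMG+AL medium with 23 nL pinned compound. After 24 h at 30 °C and 99% humidity, viability was read by BacTiter-Glo luminescence.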
NS1 inh – inhibitors of influenza NS1 protein function; Potency, µM (titrated, usually from 46.1 µM), for the others: at the top dose activity, positive = more growth; 0.4% of 270,000 active; calls by dose curve; note: actives are rising curves; nearly all actives have a fitted effect of over 50% in size
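Read-out: OD600 growth recovery of NS1-expressing budding yeast. Cells grown overnight at 30C in -URA glucose medium, washed, resuspended and diluted 1:100 in 2% galactose assay medium, pH 6.0. Same strain lacking NS1 served as positive control.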
Pf growth 48h – P. falciparum growth inhibition at 48 hours (one generation); 5.9% of 310,000 active; P. falciparum luciferase growth in erythrocytes, 48 h; Potency, µM (titrated, usually from 28.7 µM), for the others: at the top dose activity change, negative = inhibition, hits mostly inhibitors; AID 504832; note: % is set by controls: 0 for no effect and ±100 for the full control effect
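Compounds are pin-transferred into medium, infected erythrocytes (2% hematocrit, 0.1% parasitemia final) are added, and plates sit one parasite generation at 37 C in 5% CO2. Detection reagent is then added and luminescence measured.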
Starred values were filed as active, the others as inactive; u = inconclusive; x = no result given; [ ] = another dose, or the depositor's remark. Unless noted, calls come from the whole dose curve; as a rule, active = well fitted inhibition curve with a large enough effect; inconclusive = small, poorly fitted or top-dose-only effect, or another doubt; inactive = no such curve, though single readings can be large or run the other way. Potency is the fitted concentration of half-maximal effect.

SMILES	Pf growth 96h	SARS PLP yeast	RE007 growth inh	NS1 inh	Pf growth 48h
COc1ccc(NC(=O)c2cccnc2)c(OC)c1	14.7µM*	5.4%	9.3%	-1.9%	x
Cc1coc2c(C)c3oc(=O)c(CCC(=O)N4CCC(C(=O)NCCCC(=O)O)(c5ccccc5)CC4)c(C)c3cc12	9.28µM*	3.6%	11.7%	11.5%	u
O=C(N/N=C/c1cn(-c2ccccc2)nc1-c1ccccc1)c1ccco1	37.3%	-0.9%	-3.7%	3.2%	3.29µM*
CC(=O)N1CCC2(CC1)CC(=O)c1cc(OCC(=O)N3CCCC3)ccc1O2	u	2.8%	-3.1%	x	0.7%
COc1ccc(-c2cccc(C(=O)Nc3ccccc3C)c2)cc1	9.28µM*	-12.2%	x	2.8%	4.5%
O=C(NC1CCCC1)C(c1ccncc1)N(C(=O)c1csnn1)c1ccccc1 (stereo not given)	5.86µM*	-1.3%	-3.1%	3.5%	16.9%
Cc1ccc(SCCC(=O)N/N=C/c2ccccc2O)cc1	u	u	-10.1%	-11.4%	14.7µM*
Cc1ccc2c(c1)S(=O)(=O)N(C)C(c1ccccc1)=C2	x	x	5.5%	x	x
COC(=O)c1cc(OC)c(OC)cc1NC(=O)c1ccc(C)cc1	-20.8%	8.4%	0.4%	-1.7%	x
NS(=O)(=O)c1ccc(CNC(=O)c2ccc(NS(=O)(=O)c3ccc4[nH]c(=O)[nH]c4c3)cc2)cc1	9.0%	0.0%	15.7%	x	5.9%
Cc1[nH]c2ccccc2c1CN1CCC(Cc2ccccc2)CC1	-181.9%	-1.9%	5.9%	x	u
COc1ccc(C(=O)Nc2cc(C(=O)c3ccccc3)c(C)oc2=O)cc1	65.3%	-33.1%	11.2µM*	-222.3%	-19.8%
O=C(CNC(=S)N(Cc1ccccc1)Cc1ccccc1F)NCCc1ccc(Cl)cc1	u	-4.7%	-0.3%	x	11.7µM*
CC(=O)N1c2ccc(S(=O)(=O)N3c4ccccc4CC3C)cc2CC1C (stereo not given)	25.3%	0.9%	0.9%	-2.1%	u
Cc1cccc(-c2nnc3sc(-c4ccccc4)nn23)c1	2.33µM*	0.6%	-8.3%	-25.4%	14.0%
COCCNc1nc(NCc2cc(-c3ccc(OC)cc3)no2)c2sccc2n1	x	x	-19.0%	x	x
CCNC(=O)NC(=O)C(C)OC(=O)c1c(C)nn(Cc2ccccc2Cl)c1Cl (stereo not given)	11.7µM*	16.6%	13.5%	5.9%	u
CCCCSc1nc(NCc2ccco2)c2c3c(sc2n1)COC(C)(C)C3	u	-10.0%	6.7%	14.3%	10.4µM*
Cc1cccc(NC(=O)Cc2nc(-c3c[nH]c(C(=O)N4CCCC4)c3)cs2)c1	u	-0.6%	1.6%	x	11.7µM*
O=c1c2ccccc2nc(CNc2ccccc2)n1-c1ccccc1	7.38µM*	-1.0%	3.8%	7.2%	u
COc1cccc(NC(=S)Nc2cccnc2)c1	-10.3%	7.7%	-10.0%	14.6%	37.0%
CN1CCCC(C)(C(=O)Nc2cccc(Oc3ccccc3)c2)C1 (stereo not given)	x	x	3.6%	x	x
COc1ccc(NC(=S)N2CCN(C(c3ccccc3)c3ccccc3)CC2)c(OC)c1	72.0%	-2.3%	-1.2%	10.2%	5.22µM*
CCc1ccccc1-n1nnnc1SCC(=O)Nc1cc(C)on1	9.28µM*	1.0%	33.7%	6.4%	-22.2%
COC(=O)C(NC(=O)c1cccnc1Cl)C(C)C (stereo not given)	31.9%	0.8%	1.9%	-1.9%	70.3%
SMILES	Pf growth 96h	SARS PLP yeast	RE007 growth inh	NS1 inh	Pf growth 48h
O=C(C[n+]1ccccc1)N/N=C/c1ccc(F)cc1	u	-1.7%	22.6%	4.3%	u
Nc1c(C(=O)NCc2ccco2)c2nc3ccccc3nc2n1CCN1CCCCC1	9.28µM*	-1.1%	0.3%	15.7%	u
O=C(NCc1cccnc1)/C(=C/c1ccc(-c2ccc(Cl)cc2)o1)S(=O)(=O)c1ccccc1	3.29µM*	-8.8%	-3.7%	-18.1%	6.57µM*
CCOc1ccc(/C=C2/Sc3ccc(C(=O)N4CCOCC4)cc3N(C)C2=O)cc1OC	8.7%	1.9%	7.5%	-16.1%	9.28µM*
COc1ccc(-c2n(-c3ccccn3)c3ccccc3[n+]2-c2ccccn2)cc1	4.15µM*	-1.0%	5.6%	6.2%	10.4µM*
CC(OCC(O)CN(C)CCOc1ccccc1)c1ccc(Cl)cc1 (stereo not given)	11.7µM*	-4.6%	7.5%	0.6%	u
CCNC(=O)NC(=O)C(C)OC(=O)c1cccnc1SC (stereo not given)	x	x	15.6%	-1.9%	x
COCCCn1c(SCC(=O)N2CCOCC2)nc2ccccc2c1=O	u	-12.8%	-18.5%	-0.9%	11.5%
CCC(Cc1ccccc1)NC(=O)C1=C(C)C(=O)OC12CCC(C)CC2 (stereo not given)	u	0.5%	3.0%	x	20.8%
Cc1cc(OCC(=O)OCC(=O)NCCN2C(=O)CSC2=O)ccc1Cl	-11.6%	3.0%	18.6%	x	-4.2%
O=[N+]([O-])c1ccc2nc(/C=C/c3ccc(Cl)cc3)[nH]c2c1	8.28µM*	-28.8%	-25.8%	-110.5%	8.28µM*
O=C(c1cc[n+]([O-])cc1)N1CCCC(N2CCN(c3cccc(C(F)(F)F)c3)CC2)C1 (stereo not given)	u	7.6%	9.1%	u	11.7µM*
O=C(N/N=C\c1cn(-c2ccccc2)nc1-c1ccccc1)c1ccc(Br)o1	4.15µM*	-12.3%	-13.5%	18.7%	9.28µM*
CCN(CC(=O)Nc1cc(Cl)cc(Cl)c1)CC(=O)NC1CCS(=O)(=O)C1 (stereo not given)	x	0.1%	-8.1%	x	x
COc1ccc(CCNC(=O)Cn2nnc(C(=O)Nc3cccc(C)c3C)c2N)cc1OC	1.85µM*	-1.0%	-2.3%	5.9%	-5.3%
CC1OC(O[C@H]2C[C@@H](O)[C@]3(CO)[C@@H]4C(CC[C@]3(O)C2)[C@@]2(O)CC[C@H](C3=CC(=O)OC3)[C@@]2(C)C[C@H]4O)C(O)C(O)C1O (stereo not given in full)	1.35µM*	x	x	x	-13.7%
CC(=O)O[C@H]1C[C@H](O[C@H]2[C@@H](O)CC(O[C@H]3[C@@H](O)C[C@H](O[C@H]4CC[C@@]5(C)[C@H](CC[C@@H]6[C@@H]5CC[C@]5(C)[C@@H](C7=CC(=O)OC7)CC[C@]65O)C4)O[C@@H]3C)O[C@@H]2C)O[C@H](C)[C@H]1O[C@@H]1O[C@H](CO)[C@@H](O)[C@H](O)[C@H]1O (stereo not given in full)	4.78µM*	x	x	x	u
COC(=O)c1cc(OC)c(OC)cc1NC(=O)c1cc(C(C)(C)C)oc1C	u	-0.7%	0.4%	5.0%	2.94µM*
NC(N)=NN=C1c2ccccc2-c2ccccc21	u	-5.8%	0.7%	-10.0%	u
CC(=O)N(CC(O)CN(C(C)=O)c1c(I)c(C(=O)NC[C@@H](O)CO)c(I)c(C(=O)NC[C@@H](O)CO)c1I)c1c(I)c(C(=O)NC[C@@H](O)CO)c(I)c(C(=O)NC[C@@H](O)CO)c1I	6.7%[12.8 µM]	x	x	x	5.0%[12.8 µM]
O=C1Nc2ccccc2-n2nnnc2C1N1CCN(C(=O)C2CCCO2)CC1 (stereo not given)	x	x	3.9%	x	x
